We go through 29 compounds from PubChem BioAssay (NCATS).

Several values for one entry are separate records, joined by “and”; a condition that tells them apart may be missing. Identical values can stand only once. Activity calls are given as the source filed them. Calls follow the shape of the full dose curve.
Potency is read from the fitted curve at half-maximal effect.

This test deals with Glucocorticoid receptor (Homo sapiens) (UniProt P04150). Nature of the test: GR-EFC Redistribution (AID 451). Conditions: CHO-K1 GR-EFC translocation, beta-gal luminescence, 2 h. The method, boiled down: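 CHO-K1 cells stably expressing nuclear-localized β-gal enzyme acceptor and GR fused C-terminally to the enzyme donor fragment; ligand-driven nuclear translocation restores β-gal by complementation. Compounds titrated up to 46 uM final, 2 h at 37 °C; luminescence read.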
Glucocorticoid receptor (Homo sapiens), sequence (P04150 whole entry, looked up, the tested form may be a part): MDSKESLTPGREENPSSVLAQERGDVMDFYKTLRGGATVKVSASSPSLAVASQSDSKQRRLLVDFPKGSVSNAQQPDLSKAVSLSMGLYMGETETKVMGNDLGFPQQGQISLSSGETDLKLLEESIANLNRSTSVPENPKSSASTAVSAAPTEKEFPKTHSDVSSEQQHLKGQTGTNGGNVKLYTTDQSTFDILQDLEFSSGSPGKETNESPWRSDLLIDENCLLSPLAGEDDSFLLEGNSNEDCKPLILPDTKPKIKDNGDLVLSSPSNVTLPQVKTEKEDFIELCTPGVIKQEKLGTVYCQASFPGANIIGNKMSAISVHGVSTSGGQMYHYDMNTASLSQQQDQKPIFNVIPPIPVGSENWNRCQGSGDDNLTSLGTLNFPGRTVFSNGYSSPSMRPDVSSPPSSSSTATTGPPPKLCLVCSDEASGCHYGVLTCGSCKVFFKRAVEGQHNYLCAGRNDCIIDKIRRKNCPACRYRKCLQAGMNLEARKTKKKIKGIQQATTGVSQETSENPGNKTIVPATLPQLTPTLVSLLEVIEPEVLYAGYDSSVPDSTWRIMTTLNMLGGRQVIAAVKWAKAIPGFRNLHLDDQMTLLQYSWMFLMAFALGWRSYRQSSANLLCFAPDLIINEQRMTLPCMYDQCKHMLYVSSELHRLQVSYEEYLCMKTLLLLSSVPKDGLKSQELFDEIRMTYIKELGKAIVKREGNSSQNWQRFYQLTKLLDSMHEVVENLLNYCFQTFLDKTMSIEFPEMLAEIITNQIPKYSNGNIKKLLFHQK
As to `COc1cccc(C(=O)NCCN2CCN(c3ccc(Cl)cc3)CC2)c1`, the Potency was > 46 µM (inactive). Regarding `Fc1ccc(C(OCCCc2cnc[nH]2)c2ccc(F)cc2)cc1`, the Potency was > 46 µM (inactive). `O=C(O)Cc1ccc(-c2ccccc2)cc1`: the Potency is > 20.6 µM (inactive). With `Ic1ccc(N2CCN(Cc3c[nH]c4ncccc34)CC2)cc1`, the Potency was > 46 µM (inactive). Next, `O=C(O)c1cc(=O)c2c(Cl)cc(Cl)cc2[nH]1`: > 46 µM (inactive); `COc1ccccc1N1CCN(CCCCNS(=O)(=O)c2cccc3c(N(C)C)cccc23)CC1`: > 46 µM (inactive); `Clc1ccc(N2CCN(Cc3c[nH]c4ncccc34)CC2)cc1`: > 46 µM (inactive). For `CN1[C@@H]2CC[C@H]1CC(OC(c1ccccc1)c1ccccc1)C2` (some centres undefined), the Potency is > 46 µM (inactive) and > 9.22 µM (inactive). As to `CN=c1nc(-c2ccccc2)n(-c2ccccc2)s1`, the Potency was > 46 µM (inactive). Consider `O=C(Nc1cccc(C(=O)Nc2ccc(S(=O)(=O)O)c3cc(S(=O)(=O)O)cc(S(=O)(=O)O)c23)c1)Nc1cccc(C(=O)Nc2ccc(S(=O)(=O)O)c3cc(S(=O)(=O)O)cc(S(=O)(=O)O)c23)c1`, for which the Potency was > 46 µM (inactive). On to `NCCCCCCCCCCN`, for which the Potency was > 46 µM (inactive). For `NCCSSCCN`, the Potency was > 46 µM (inactive) and > 9.22 µM (inactive).

Turning to `N#C/C(=C\c1ccc(O)c(O)c1)C(=O)NCCCc1ccccc1`, the Potency was > 46 µM (inactive). Take `CC(C)Cc1ccc([C@H](C)C(=O)O)cc1`: the Potency is > 46 µM (inactive) and > 20.6 µM (inactive). `O=c1[nH]c2cc(Cl)c(Cl)cc2[nH]c1=O`: the Potency is > 46 µM (inactive). As for `Cc1nc2sccn2c(=O)c1CCN1CCC(=C(c2ccccc2)c2ccc(F)cc2)CC1`, the Potency is > 46 µM (inactive). Regarding `NC(N)=NC(=O)c1nc(Cl)c(N2CCCCCC2)nc1N`, the Potency is > 46 µM (inactive).

Regarding `O=C1NC(O)=NC1(c1ccccc1)c1ccccc1`, the Potency was > 46 µM (inactive). Turning to `CN1CCc2cc(NC(=O)Nc3cccnc3)ccc21`, the Potency is > 46 µM (inactive). Turning to `CN(C)c1nc(N)c(C(=O)N=C(N)N)nc1Cl`, the Potency was > 46 µM (inactive). `O=C(O)c1cc([N+](=O)[O-])ccc1NCCCc1ccccc1`: the Potency was > 46 µM (inactive). With `CCCN(CC1CC1)c1nc(C)nc(Nc2c(Cl)cc(Cl)cc2Cl)c1Cl`, the Potency is > 46 µM (inactive).

With `NCCCS(=O)(=O)O`, the Potency was > 46 µM (inactive).

Consider `O=C(O)CC[C@@H](C(=O)O)N1C(=O)c2ccccc2C1=O`, for which the Potency was > 46 µM (inactive) and > 9.22 µM (inactive). Regarding `O=C(c1cc(O)c(O)c([N+](=O)[O-])c1)c1ccccc1F`, the Potency was > 46 µM (inactive). In the case of `CN1CCc2ccccc2Cc2[nH]c3ccccc3c2CC1`, the Potency was > 46 µM (inactive). `O=c1[nH]c2cc([N+](=O)[O-])c([N+](=O)[O-])cc2[nH]c1=O`: the Potency is > 46 µM (inactive).

Consider `O=c1[nH]c2ccccc2n1CCCN1CCN(C(c2ccccc2)c2ccccc2)CC1`, for which the Potency is > 46 µM (inactive). On to `N#C/C(=C\c1c[nH]c2ccccc12)C(=O)c1ccc(O)c(O)c1`, for which the Potency is > 46 µM (inactive).
